# Screening results as filed in PubChem BioAssay.
# Most compounds without a hit are left out; they make up all but 2.3% or so of the library.
# TPT1 inhibitor: inhibitors of Candida albicans tRNA 2'-phosphotransferase TPT1; recombinant caTPT1, FP RNA substrate dephosphorylation; inhibition, % at 5 µM; actives 0.81% (n = 300,000); AID 1962;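 active = inhibition above the mean of all tested compounds plus 3 SD, set per screening campaign, cut at about 24% in these data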
# IDE inh: cellular human IDE inhibition. P14735. HEK cells, FAbetaB cleavage, fluorescence polarization. inhibition, % at 5.59 µM. actives 0.41% (n = 320,000);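 active = percent inhibition above the average of all tested compounds plus 3 SD, set per screening campaign, cut at about 16% in these data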;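 note: IDE supplied by intact live HEK cells; FP after avidin binding of uncleaved biotin substrate so inhibition keeps polarization high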
# IDE cell activ: boosts human insulin-degrading enzyme activity in HEK cells. FAbeta-B cleavage, fluorescence polarization; 0% vehicle, 100% cell-free pure enzyme wells. activation, % at 5.96 µM. actives 0.073% (n = 340,000). AID 493087;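 active = activation above the mean of all tested compounds plus 3 SD, set per screening campaign, cut at about 17% in these data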
# Rpn11 block: Rpn11 (human) deubiquitinase inhibition | O00487 | actives 0.59% (n = 360,000) | inhibition, % at 20 µM | human 26S proteasome, Ub4-pepOG fluorescence polarization; 20S core pre-blocked with epoxomicin;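 active = inhibition at 20 µM, scaled to each plate's controls, above about 33%, limit read from the data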
# Calb FLC: affects C. albicans growth with fluconazole; C. albicans CaCi-2 (fluconazole-resistant clinical isolate) + fluconazole, Alamar Blue growth, 48 h; growth inhibition, % (test concentration not listed); AID 1979; actives 0.57% (n = 300,000);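 active = growth inhibition above about 58% in most replicates, limit read from the data, passing the limit was not always enough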;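 note: all wells also contain fluconazole at 8 µg/ml as a sub-toxic cotreatment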
# Rin1 Abl inh: blocks binding of human Rin1 to Abl. P00519+Q13671. TR-FRET Rin1/Abl binding, biochemical. inhibition, % at 7.35 µM. actives 0.4% (n = 360,000); in the data active = inhibition above about 5%, passing the limit was not always enough
# IDE inh confirm: confirmation of human insulin-degrading enzyme inhibitors in cells; shares compounds with IDE inh; HEK cells, FAbetaB cleavage, fluorescence polarization; inhibition, % at 5.59 µM; actives 51% (n = 1,200); AID 435028;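 active = mean inhibition across triplicate wells above the cutoff set by the earlier primary insulin-degrading enzyme screen, cut at about 16% in these data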
# HEK293 tox: HEK cell cytotoxicity, counter-screen for IDE inhibitors; shares compounds with IDE inh; inhibition, % at 5.59 µM; HEK293 cytotoxicity, ATP luminescence; actives 28% (n = 1,200); in the data active = inhibition above about 22%
# IDE FP artifact: fluorescence interference counter-screen for IDE inhibitors; shares compounds with IDE inh; FP counterscreen for fluorescent artifacts, IDE probe project; IC50, µM; 30 tested, under 10 active; AID 588718; call rule not given here
# A number is an active result; n = inactive; x = no result given.
SMILES,TPT1 inhibitor,IDE inh,IDE cell activ,Rpn11 block,Calb FLC,Rin1 Abl inh,IDE inh confirm,HEK293 tox,others
Cc1cc(C)cc(C(=O)Nc2ccc(NC(=O)c3cccs3)cc2)c1,n,19,n,n,n,n,n,n,
COc1cc(/C=N/NC(=O)c2ccncc2)ccc1OC(=O)c1cccc(F)c1,n,n,n,n,n,n,x,x,
Oc1ccc(Br)cc1C=Nc1ccc2c3c(cccc13)CC2,n,22,n,x,n,n,n,n,
COc1ccc(/C=C(/NC(=O)c2ccccc2)c2nc3ccccc3[nH]2)cc1OC,n,n,n,n,n,n,x,x,
O=C(Nc1cc(C(F)(F)F)cc(C(F)(F)F)c1)c1csc(-c2ccncc2)n1,x,x,x,x,x,x,x,x,IDE FP artifact=n
O=C(Nc1cccc(C(F)(F)F)c1)c1csc(-c2cccc(C(F)(F)F)c2)n1,x,x,x,x,x,x,x,x,IDE FP artifact=n
O=C(CCS(=O)(=O)c1ccc(F)cc1)Nc1nccs1,x,x,x,n,x,n,x,x,
Cc1cc2nc(-c3ccc(SCc4ccc(C#N)cc4)nc3)[nH]c2cc1C,n,17,n,n,n,n,n,n,
Cc1nn(C)c(Sc2ccccc2N)c1[N+](=O)[O-],n,27.6,n,n,n,n,n,n,
Cc1nc(Nc2nc(CSc3nc4ccccc4[nH]3)cc(=O)[nH]2)nc2ccccc12,n,45,n,n,n,n,n,42,
CCOC(=O)c1ccc2nc(C)c(C)nc2c1,n,n,n,n,n,n,x,x,
O=[N+]([O-])c1nc2ccccc2[nH]1,x,x,n,n,x,n,x,x,
Cn1c(SCCOc2ccc(Cl)cc2)nnc1-c1ccncc1,n,44.2,n,n,n,n,n,n,
CCc1ccccc1-n1c(SCC(=O)N2CCCC2)nc2[nH]ncc2c1=O,n,n,n,n,n,n,x,x,
Cc1ccc(C(=O)N/C(=C\c2ccc(-c3cccc([N+](=O)[O-])c3)o2)C(=O)NC(C)(C)C)cc1,n,n,n,n,n,n,x,x,
Cc1ccc2c(c1)C1NC(=S)NC(C)(O2)C1C(=O)Nc1ccc(Cl)cc1 (stereo not drawn),n,17,n,n,n,n,n,n,
CCOc1ccc2c(c1)/C(=C(\C(Cl)=C(Cl)Cl)[N+](=O)[O-])N2,n,n,n,n,n,n,x,x,
C=CC[C@@H](CC(=O)NCCO)C(=O)N[C@H](C)COC(=O)[C@@H](CC=C)Cc1ccc(F)cc1,x,n,n,n,x,n,x,x,
CCOc1ccc(CN(C)C(=O)CNC(=O)c2ccc3ccccc3c2)cc1OC,n,17,n,n,n,n,n,n,
O=c1cc(CO)oc(CN2CCN(Cc3ccccc3)CC2)c1O,n,n,n,n,n,n,x,x,
O=C(NCCc1ccccn1)C1CCCN1S(=O)(=O)c1ccc(Cl)cc1 (stereo not drawn),n,n,n,n,n,n,x,x,
Cc1cccc(NC(=O)[C@H](NC(=O)[C@@H]2Cc3ccccc3CN2)c2ccccc2)c1,n,n,n,n,n,n,x,x,
Cc1ccc(C2=NS(=O)(=O)N(C)C(C(=O)NC3CCCC3)=C2)cc1,n,n,n,n,n,n,x,x,
C=CCn1c(COc2cccc(C)c2C)nnc1SCC(=O)N1CCN(c2ccccc2)CC1,n,26.9,n,n,n,n,n,38.0,
CC(=O)Oc1ccc(/C=C2/SC(=S)N(Cc3ccccc3)C2=O)cc1,n,16,n,n,n,n,78,n,
SMILES,TPT1 inhibitor,IDE inh,IDE cell activ,Rpn11 block,Calb FLC,Rin1 Abl inh,IDE inh confirm,HEK293 tox,others
CCOc1ccc(NC(=O)CSc2nc3[nH]ncc3c(=O)n2-c2ccccc2OC)cc1,n,62,n,n,n,n,n,n,
CC(NC(=O)CSc1ccc(S(=O)(=O)N2CCOCC2)cn1)c1ccc(Cl)cc1Cl (stereo not drawn),x,x,n,n,x,n,x,x,
O=C(CSc1nc2[nH]ncc2c(=O)n1-c1ccccc1Cl)N1CCCC1,n,18,n,n,n,n,n,n,
Cc1cccc(N2CCN(CC(=O)Nc3ccc(S(=O)(=O)N4CCOCC4)cc3)CC2)c1C,n,19.0,n,n,n,n,n,43.0,
COc1cc(C(=O)NNC(=S)NC(=O)c2ccc(Cl)cc2)cc(OC)c1OC,n,n,n,n,n,n,x,x,
O=c1oc2ccc(Br)cc2cc1-c1nc2ccccc2o1,n,20,n,n,n,n,73,n,
COc1ccccc1N/C(N)=N/c1nc(C(F)(F)F)cc(=O)[nH]1,n,18.4,n,n,n,n,n,n,
O=C(NCCC1=CCCCC1)Nc1ccc2nsnc2c1,n,31,n,n,n,n,17,n,
CCOc1ccc(S(=O)(=O)N2CCCC(C(=O)NCc3ccccc3)C2)cc1 (stereo not drawn),n,n,n,n,n,n,x,x,
CC(Sc1nnc(-c2cccnc2)n1-c1ccccc1F)C(=O)N1CCCc2ccccc21 (stereo not drawn),n,22,x,x,n,x,16,n,IDE FP artifact=n
Cc1ccc(C)c(OC(=O)C2CSC3(C)CCC(=O)N23)c1C (stereo not drawn),x,n,n,n,x,n,x,x,
CCC(=O)NC(c1ccc(C)cc1)c1cc([N+](=O)[O-])c2cccnc2c1O (stereo not drawn),n,33.5,n,n,109.8,n,n,39.1,
Cn1c(SCc2nc(-c3ccc(Cl)cc3)no2)nnc1-c1cccs1,n,16.3,n,n,n,n,n,n,
CC(=O)C1=C(C)NC(SCSc2ccccc2)=C(C#N)C1c1cccnc1 (stereo not drawn),n,21,x,x,n,x,n,n,
CN(Cc1ccccc1Cl)C(=O)CCNC(=O)c1ccco1,x,x,n,n,x,n,x,x,
Cn1c(SCC(=O)c2ccc3c(c2)Cc2ccccc2-3)nnc1-c1ccccc1,n,28,n,n,n,n,n,n,
Cc1ccc(-c2cc(C(=O)Nc3ccc(S(=O)(=O)N4CC(C)OC(C)C4)cc3)[nH]n2)c(O)c1 (stereo not drawn),n,20,n,n,n,n,n,32,
COc1ccc(-c2nnc(Nc3nc4c(OC)cccc4s3)o2)cc1,n,24,n,n,n,n,19,n,
CC1CC(=O)Nc2cc([N+](=O)[O-])ccc2N1 (stereo not drawn),n,n,n,n,n,n,x,x,
CCCC/C=C1/CCC(CN(C)C)C1=O (stereo not drawn),x,x,n,n,x,n,x,x,
CCN(C1CCCCC1)S(=O)(=O)c1ccc(OC)c(C)c1,n,n,n,n,n,n,x,x,
COc1ccc(CNC(=O)C(C)OC(=O)CN2C(=O)COc3ccccc32)cc1 (stereo not drawn),n,n,n,n,n,n,x,x,
COc1cc(NC(=O)[C@H]2O[C@@H](n3ccc(N)nc3=O)[C@H](O)[C@@H]2O)cc(OC)c1OC,x,x,x,n,x,n,x,x,
